Measurements reported in the supplement of paper PMC6555819.

Tests used:
Assay in all cases: PBM binding z-score (relative to random genomic background probes); higher = stronger binding; sequences stand for … in GC…GCGATTGACAGCGTAGAATGAAGG
[1] = test system: FXR:RXRa (NR concentration 270 nM, RXRa partner concentration 90 nM)
Procedure, shortened: (§1)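 Probes were double-stranded and carried 34-nt variable regions with direct-repeat seeds, single-nucleotide variants, half-site ablations and random human genomic background sequences, printed on custom Agilent 4×180K protein-binding microarrays. Arrays were incubated 1 h with ligand-free nuclear receptor dimers in PBS pH 7.4, 2% milk, 0.02% Triton X-100, 1 mM DTT, 0.2 mg/mL BSA and 0.4 mg/ml salmon testes DNA. Antibodies against each partner (one per run) detected binding, and scanned fluorescence was regression-normalized. Binding z-scores use the random background probes as reference.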

[2] = test system: LXRa:RXRa (NR concentration 270 nM, RXRa partner concentration 90 nM)
Procedure, shortened: as §1

[3] = test system: LXRa homodimer (NR concentration 270 nM)
Procedure, shortened: as §1

[4] = test system: LXRb:RXRa (NR concentration 270 nM, RXRa partner concentration 90 nM)
Procedure, shortened: as §1

[5] = test system: LXRb homodimer (NR concentration 270 nM)
Procedure, shortened: as §1

[6] = test system: PPARa:RXRa (NR concentration 270 nM, RXRa partner concentration 90 nM)
Procedure, shortened: as §1

[7] = test system: PPARg:RXRa (NR concentration 180 nM, RXRa partner concentration 90 nM)
Procedure, shortened: as §1

[8] = test system: PPARg:RXRa 270nM:90nM, anti-RXR (NR concentration 270 nM, RXRa partner concentration 90 nM)
Procedure, shortened: as §1

[9] = test system: PPARg:RXRa 30nM:10nM, anti-RXR (NR concentration 30 nM, RXRa partner concentration 10 nM)
Procedure, shortened: as §1

[10] = test system: PPARg:RXRa 90nM:30nM, anti-RXR (NR concentration 90 nM, RXRa partner concentration 30 nM)
Procedure, shortened: as §1

[11] = test system: PPARg:RXRa DBDmut IVT, anti-RXR (DBD mutation: RXRa K156A/R161A, NR concentration 270 nM, RXRa partner concentration 90 nM)
Procedure, shortened: as §1

[12] = test system: PPARg:RXRa IVT, anti-PPARg (NR concentration 270 nM, RXRa partner concentration 90 nM)
Procedure, shortened: as §1

[13] = test system: PPARg DBDmut:RXRa IVT, anti-PPARg (DBD mutation: PPARg1 K132A/R137A, NR concentration 270 nM, RXRa partner concentration 90 nM)
Procedure, shortened: as §1

[14] = test system: PPARg DBDmut IVT, anti-PPARg (DBD mutation: PPARg1 K132A/R137A, NR concentration 270 nM)
Procedure, shortened: as §1

[15] = test system: PPARg homodimer (NR concentration 180 nM)
Procedure, shortened: as §1

[16] = test system: PXR:RXRa (NR concentration 270 nM, RXRa partner concentration 90 nM)
Procedure, shortened: as §1

[17] = test system: PXR homodimer (NR concentration 270 nM)
Procedure, shortened: as §1

[18] = test system: RARa:RXR (NR concentration 270 nM, RXRa partner concentration 90 nM)
Procedure, shortened: as §1

[19] = test system: RARa homodimer (NR concentration 270 nM)
Procedure, shortened: as §1

[20] = test system: RARb:RXRa (NR concentration 270 nM, RXRa partner concentration 90 nM)
Procedure, shortened: as §1

| Sequence | PBM binding z-score [1] | PBM binding z-score [2] | PBM binding z-score [3] | PBM binding z-score [4] | PBM binding z-score [5] | PBM binding z-score [6] | PBM binding z-score [7] | PBM binding z-score [8] | PBM binding z-score [9] | PBM binding z-score [10] | PBM binding z-score [11] | PBM binding z-score [12] | PBM binding z-score [13] | PBM binding z-score [14] | PBM binding z-score [15] | PBM binding z-score [16] | PBM binding z-score [17] | PBM binding z-score [18] | PBM binding z-score [19] | PBM binding z-score [20] |
| --- | --- | --- | --- | --- | --- | --- | --- | --- | --- | --- | --- | --- | --- | --- | --- | --- | --- | --- | --- | --- |
| CGAACTAGGTCATTGACAGGACAGCGAATAGTAA | 4.04 | 2.83 | 0.577 | 1.84 | -0.147 | 4.83 | 7.35 | 6.29 | 3.94 | 5.75 | 7.7 | 7.96 | 1.01 | 0.969 | 1.57 | 1.35 | 0.255 | 2.1 | 0.179 | 3.61 |
| CTCGAAAGGTCGTGTTCAGGTGAGTATACCAAAC | 4.67 | 3.64 | 0.232 | 3.31 | 0.113 | 4.76 | 2.42 | 3.38 | 0.878 | 2.07 | 0.51 | 1.95 | 0.275 | 1.56 | 1.51 | 3.14 | 0.411 | 3.85 | 0.304 | 3.78 |
| TCGAGTAGGTCAGTCGGGGCATTCAGCCAACATA | 1.39 | 1.09 | -0.271 | 1.55 | -0.625 | 2.56 | 2.27 | 2.87 | 1.39 | 2.2 | 4.8 | 4.74 | 0.141 | -0.71 | 1.14 | 1.71 | 0.855 | 1.47 | -0.53 | 3.03 |
| ATCTCTAGGTAAGACTCAGTTCAATGAAGAACGC | 0.961 | 1.03 | 1.15 | 1.04 | 1.18 | 0.681 | 0.379 | 0.658 | 0.44 | 0.504 | 1.88 | 1.16 | 1.2 | 1.44 | 1.39 | 2.1 | 2.69 | 1.34 | 1.4 | 0.797 |
| ATCGAAAGGTCGAGGTGAGAATAGAGAAAGGGAA | 4.1 | 3.48 | 0.181 | 2.84 | 0.399 | 4.79 | 3.58 | 3.93 | 1.56 | 2.64 | 0.541 | 2.39 | 1.22 | 0.93 | 0.599 | 2.36 | 0.337 | 3.52 | 0.51 | 4.16 |
| CTCGAAAGGTCGTGATCAGGTGAGTATACCAAAC | 5.37 | 3.83 | 0.129 | 3.24 | 0.0388 | 4.89 | 3.12 | 3.71 | 1.2 | 2.73 | 0.796 | 1.71 | 1.37 | 0.63 | 2.1 | 3.28 | -0.0349 | 4.26 | 0.477 | 3.96 |
| CGTGAAAGTTCAACTAAGGTAACGTAAAGCACGC | 6.32 | 6.09 | 4.26 | 3.89 | 1.84 | 4.98 | 3.58 | 4.78 | 1.6 | 3.39 | -0.0451 | 1.86 | 0.513 | 0.603 | 2.63 | 5.31 | 3.52 | 3.81 | 1.22 | 5.19 |
